# Results taken from PubChem BioAssay (EPA / NIEHS).
# Inconclusive results are not listed. The source made the active and inactive calls. Rule for the calls: active = hit-call score of the fitted dose curve at least 0.9, where 1 is the maximum; inconclusive = response in the unintended direction; inactive = score below 0.9.
# Legend:
# [1] = biological target: Serine/threonine-protein phosphatase PP1-alpha catalytic subunit (Homo sapiens) (UniProt P62136); experiment: NVS_ENZ_hPPP1CA: NovaScreen (NVS) Enzymatic Assay for human Protein Phosphatase 1 Aatalytic subunit Alpha (PPP1CA) (AID 2283200)
# In short: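 Chemicals were first screened in duplicate at 25 uM, and those passing threshold (e.g. 30% inhibition) were run as concentration series to 50 uM. Cell-free recombinant protein, 1.33 h read, fluorescent substrate/product mobility-shift detection, normalised to DMSO.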
# [2] = biological target: Tyrosine-protein phosphatase non-receptor type 11 (Homo sapiens) (UniProt Q06124); experiment: NVS_ENZ_hPTPN11: NovaScreen (NVS) Enzymatic Assay for human Protein Tyrosine Phosphatase Non-receptor Type 11 (PTPN11) (AID 2283202)
# In short: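 Compounds first tested in duplicate at 25 uM; those reaching ~30% inhibition rerun in singleton concentration-response, top 50 uM. Phosphatase activity measured after 0.5 h by fluorescence with mobility-shift separation, relative to DMSO.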
# [3] = biological target: Tyrosine-protein phosphatase non-receptor type 14 (Homo sapiens) (UniProt Q15678); experiment: NVS_ENZ_hPTPN14: NovaScreen (NVS) Enzymatic Assay for human Protein Tyrosine Phosphatase Non-receptor Type 14 (PTPN14) (AID 2283206)
# In short: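 Fluorescent substrate turnover by recombinant human PTPN14 was measured 0.5 h after compound addition, with substrate and product separated by mobility shift. Single-point screening at 25 uM, then concentration-response up to 50 uM for chemicals meeting threshold (e.g., 30% inhibition).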
# [4] = biological target: human Protein Tyrosine Phosphatase Non-receptor Type 4 (PTPN4), PTPN4 (gene 5775) (UniProt P29074); experiment: NVS_ENZ_hPTPN4: NovaScreen (NVS) Enzymatic Assay for human Protein Tyrosine Phosphatase Non-receptor Type 4 (PTPN4) (AID 2283208)
# In short: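 Screened in duplicate at 25 uM, with hits then titrated to a top concentration of 50 uM. Recombinant Sf9-derived PTPN4 turnover was read by fluorescence with electrophoretic separation, 1.33 h after compound addition. DMSO served as baseline.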
# [5] = biological target: human Protein Tyrosine Phosphatase Non-receptor Type 6 (PTPN6), PTPN6 (gene 5777) (UniProt P29350); experiment: NVS_ENZ_hPTPN6: NovaScreen (NVS) Enzymatic Assay for human Protein Tyrosine Phosphatase Non-receptor Type 6 (PTPN6) (AID 2283210)
# In short: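 Recombinant human PTPN6 from SF9 cells, enzyme activity followed by fluorescence after mobility-shift separation of substrate and product at 1.33 h. Chemicals first tested at a single 25 uM in duplicate, then confirmed across concentration series; loss of signal relative to DMSO.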
# [6] = biological target: human Protein Tyrosine Phosphatase Non-receptor Type 1 (PTPN1), PTPN1 (gene 5770) (UniProt P18031); experiment: NVS_ENZ_hPTPN1: NovaScreen (NVS) Enzymatic Assay for human Protein Tyrosine Phosphatase Non-receptor Type 1 (PTPN1) (AID 2283201)
# In short: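 Chemicals were first tested in duplicate at 25 uM, and those passing threshold went on to singleton concentration series topping at 50 uM. Recombinant enzyme, specific substrate, product separated by mobility shift, fluorescence read at 1.33 h; activity loss relative to DMSO.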
# [7] = biological target: Tyrosine-protein phosphatase non-receptor type 12 (Homo sapiens) (UniProt Q05209); experiment: NVS_ENZ_hPTPN12: NovaScreen (NVS) Enzymatic Assay for human Protein Tyrosine Phosphatase Non-receptor Type 12 (PTPN12) (AID 2283204)
# In short: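 Single-concentration duplicates (25 uM) preceded singleton concentration-response up to 50 uM for chemicals passing threshold. Cell-free recombinant PTPN12 activity was read 1.33 h after dosing via fluorescence after mobility-shift separation; loss of signal versus DMSO.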
# [8] = biological target: human Protein Tyrosine Phosphatase Receptor Type B (PTPRB), PTPRB (gene 5787) (UniProt P23467); experiment: NVS_ENZ_hPTPRB: NovaScreen (NVS) Enzymatic Assay for human Protein Tyrosine Phosphatase Receptor Type B (PTPRB) (AID 2283211)
# In short: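 Recombinant human PTPRB with a fluorescent substrate, product separated by electrophoretic mobility shift; read 1 h after dosing. Primary screen in duplicate at 25 uM; actives then retested in concentration series; loss of signal versus DMSO.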
# [9] = biological target: human Vascular Endothelial Growth Factor Receptor 1 (VEGFR1), FLT1 (gene 2321) (UniProt P17948); experiment: NVS_ENZ_hVEGFR1: NovaScreen (NVS) Enzymatic Assay for human Vascular Endothelial Growth Factor Receptor 1 (VEGFR1) (AID 2283226)
# In short: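 Kinase activity of recombinant human VEGFR1 was read by fluorescence after electrophoretic separation of product from substrate, 1 h post-dosing; initial duplicate single-point testing at 25 uM, followed by concentration-series follow-up, with DMSO as baseline.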
# [10] = biological target: human Protein Phosphatase, Mg2+/Mn2+ Dependent 1A (PPM1A), PPM1A (gene 5494) (UniProt P35813); experiment: NVS_ENZ_hPPM1A: NovaScreen (NVS) Enzymatic Assay for human Protein Phosphatase, Mg2+/Mn2+ Dependent 1A (PPM1A) (AID 2283198)
# In short: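 Primary screen in duplicate at 25 uM, with actives then titrated to a maximum of 50 uM. Recombinant PPM1A dephosphorylation of fluorescent substrate measured at 1 h, with substrate and product separated by mobility shift; inhibition fitted against DMSO.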
# [11] = biological target: rabbit Imidazoline 2 Central (I2C), CKB (gene 100009085) (UniProt P00567); experiment: NVS_ENZ_rabI2C: NovaScreen (NVS) Enzymatic Assay for rabbit Imidazoline 2 Central (I2C) (AID 2283228)
# In short: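 Rabbit brain membranes, cell-free; readout by filter-based scintillation counting 1.5 hours after dosing, loss of signal vs DMSO. Initial duplicate test at 25 uM, then concentration-response with 50 uM top concentration.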
# [12] = biological target: human Sirtuin 3 (SIRT3), SIRT3 (gene 23410) (UniProt Q9NTG7); experiment: NVS_ENZ_hSIRT3: NovaScreen (NVS) Enzymatic Assay for human Sirtuin 3 (SIRT3) (AID 2283222)
# In short: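 Cell-free enzyme assay with recombinant protein and fluorescent substrate, product separated by electrophoretic mobility shift; read 1 hour after dosing. Screened in duplicate at 25 uM, then singleton concentration-response up to 50 uM; loss of signal versus DMSO.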
# [13] = biological target: Tyrosine-protein phosphatase non-receptor type 13 (Homo sapiens) (UniProt Q12923); experiment: NVS_ENZ_hPTPN13: NovaScreen (NVS) Enzymatic Assay for human Protein Tyrosine Phosphatase Non-receptor Type 13 (PTPN13) (AID 2283205)
# In short: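 Screened first at a single 25 uM in duplicate; compounds passing the threshold (e.g. 30% inhibition) were rerun in concentration series, top 50 uM. Recombinant enzyme, fluorescent substrate, mobility-shift separation, 0.5 h read. Data fitted as inhibition relative to DMSO.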
# [14] = biological target: human Protein Tyrosine Phosphatase Receptor Type F (PTPRF), PTPRF (gene 5792) (UniProt P10586); experiment: NVS_ENZ_hPTPRF: NovaScreen (NVS) Enzymatic Assay for human Protein Tyrosine Phosphatase Receptor Type F (PTPRF) (AID 2283213)
# In short: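 Cell-free fluorescence enzyme assay with recombinant protein and substrate; product separated by electrophoretic mobility shift. Read 1 h after dosing, single 25 uM duplicate screen, then concentration-response up to 50 uM; loss of signal vs DMSO.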
# [15] = biological target: human Protein Tyrosine Phosphatase Receptor Type M (PTPRM), PTPRM (gene 5797) (UniProt P28827); experiment: NVS_ENZ_hPTPRM: NovaScreen (NVS) Enzymatic Assay for human Protein Tyrosine Phosphatase Receptor Type M (PTPRM) (AID 2283215)
# In short: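 Read-out is fluorescence after electrophoretic separation of substrate and product, taken 1.33 h post-dosing with recombinant enzyme. Compounds screened at 25 uM in duplicate, then concentration series for actives; activity as signal loss relative to DMSO.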
# [16] = biological target: human Sirtuin 1 (SIRT1), SIRT1 (gene 23411) (UniProt Q96EB6); experiment: NVS_ENZ_hSIRT1: NovaScreen (NVS) Enzymatic Assay for human Sirtuin 1 (SIRT1) (AID 2283219)
# In short: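 Cell-free recombinant SIRT1 with a fluorescent substrate; substrate and product separated by electrophoretic mobility shift and read by fluorescence intensity, 1 h after dosing. Primary screen at 25 uM in duplicate; hits re-run in concentration-response up to 50 uM, relative to DMSO.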
# [17] = biological target: human Tropomyosin Receptor Kinase A (TRKA), NTRK1 (gene 4914) (UniProt P04629); experiment: NVS_ENZ_hTrkA: NovaScreen (NVS) Enzymatic Assay for human Tropomyosin Receptor Kinase A (TRKA) (AID 2283224)
# In short: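 Compounds were screened at 25 uM in duplicate, then concentration series to a 50 uM top for those meeting threshold (e.g. 30% inhibition). Enzyme was recombinant human TrkA, incubated 1 h. Product formation was quantified by fluorescence after mobility-shift separation.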
# [18] = biological target: human Rho Associated Coiled-coil Containing Protein Kinase 1 (ROCK1), ROCK1 (gene 6093) (UniProt Q13464); experiment: NVS_ENZ_hROCK1: NovaScreen (NVS) Enzymatic Assay for human Rho Associated Coiled-coil Containing Protein Kinase 1 (ROCK1) (AID 2283214)
# In short: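 Compounds first run in duplicate at 25 uM against recombinant human ROCK1, then followed in concentration series. Kinase activity was read 1 h post-dosing by fluorescence with mobility-shift separation, as signal loss relative to DMSO.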
# [19] = biological target: human SRC Proto-Oncogene, Non-receptor Tyrosine Kinase (SRC), SRC (gene 6714) (UniProt P12931); experiment: NVS_ENZ_hSRC: NovaScreen (NVS) Enzymatic Assay for human SRC Proto-Oncogene, Non-receptor Tyrosine Kinase (SRC) (AID 2283223)
# In short: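 Compounds passing 30% inhibition at 25 uM (duplicate) were titrated to a top concentration of 50 uM. Enzyme activity read by fluorescence with mobility-shift substrate/product separation after 1 h; DMSO baseline.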
# Chain of human Protein Tyrosine Phosphatase Receptor Type M (PTPRM), PTPRM (gene 5797) (P28827 whole entry, looked up): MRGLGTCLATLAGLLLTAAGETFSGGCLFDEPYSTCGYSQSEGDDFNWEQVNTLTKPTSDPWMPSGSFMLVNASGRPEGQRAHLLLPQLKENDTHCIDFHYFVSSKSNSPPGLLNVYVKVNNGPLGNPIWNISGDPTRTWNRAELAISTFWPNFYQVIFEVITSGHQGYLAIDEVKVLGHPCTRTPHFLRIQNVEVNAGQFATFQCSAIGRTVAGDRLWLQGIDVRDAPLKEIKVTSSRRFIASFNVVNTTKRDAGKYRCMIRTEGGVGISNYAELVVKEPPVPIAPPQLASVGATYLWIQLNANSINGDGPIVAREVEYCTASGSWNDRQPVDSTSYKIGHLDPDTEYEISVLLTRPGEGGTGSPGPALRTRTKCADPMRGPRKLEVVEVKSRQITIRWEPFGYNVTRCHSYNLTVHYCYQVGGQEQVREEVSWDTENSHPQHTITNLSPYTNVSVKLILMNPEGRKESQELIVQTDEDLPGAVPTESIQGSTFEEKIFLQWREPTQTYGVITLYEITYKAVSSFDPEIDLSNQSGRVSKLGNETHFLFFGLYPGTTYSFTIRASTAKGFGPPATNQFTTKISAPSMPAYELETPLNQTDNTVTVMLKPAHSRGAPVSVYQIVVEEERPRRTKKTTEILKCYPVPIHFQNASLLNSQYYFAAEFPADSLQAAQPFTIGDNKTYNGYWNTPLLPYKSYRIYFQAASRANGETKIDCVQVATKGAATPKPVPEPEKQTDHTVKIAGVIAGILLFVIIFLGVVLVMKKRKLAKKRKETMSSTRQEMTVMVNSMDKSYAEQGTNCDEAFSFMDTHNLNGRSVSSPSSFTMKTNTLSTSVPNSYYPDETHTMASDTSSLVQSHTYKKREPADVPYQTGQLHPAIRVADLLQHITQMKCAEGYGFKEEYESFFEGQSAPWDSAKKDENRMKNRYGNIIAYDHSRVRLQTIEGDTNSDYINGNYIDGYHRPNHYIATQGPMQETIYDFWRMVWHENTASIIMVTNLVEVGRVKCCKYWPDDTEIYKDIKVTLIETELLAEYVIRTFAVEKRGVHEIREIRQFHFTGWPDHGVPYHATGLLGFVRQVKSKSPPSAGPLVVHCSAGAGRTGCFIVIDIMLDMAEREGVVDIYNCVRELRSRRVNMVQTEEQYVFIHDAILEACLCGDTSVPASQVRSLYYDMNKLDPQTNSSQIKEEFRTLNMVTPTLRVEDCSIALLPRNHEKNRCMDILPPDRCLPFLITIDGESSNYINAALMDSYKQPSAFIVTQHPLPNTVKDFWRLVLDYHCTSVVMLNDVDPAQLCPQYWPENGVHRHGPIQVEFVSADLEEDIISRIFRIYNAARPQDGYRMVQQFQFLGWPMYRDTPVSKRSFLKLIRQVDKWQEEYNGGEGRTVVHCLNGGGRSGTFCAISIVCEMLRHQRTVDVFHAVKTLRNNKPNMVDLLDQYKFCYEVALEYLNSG
# Chain of Tyrosine-protein phosphatase non-receptor type 12 (Homo sapiens) (Q05209 whole entry, looked up): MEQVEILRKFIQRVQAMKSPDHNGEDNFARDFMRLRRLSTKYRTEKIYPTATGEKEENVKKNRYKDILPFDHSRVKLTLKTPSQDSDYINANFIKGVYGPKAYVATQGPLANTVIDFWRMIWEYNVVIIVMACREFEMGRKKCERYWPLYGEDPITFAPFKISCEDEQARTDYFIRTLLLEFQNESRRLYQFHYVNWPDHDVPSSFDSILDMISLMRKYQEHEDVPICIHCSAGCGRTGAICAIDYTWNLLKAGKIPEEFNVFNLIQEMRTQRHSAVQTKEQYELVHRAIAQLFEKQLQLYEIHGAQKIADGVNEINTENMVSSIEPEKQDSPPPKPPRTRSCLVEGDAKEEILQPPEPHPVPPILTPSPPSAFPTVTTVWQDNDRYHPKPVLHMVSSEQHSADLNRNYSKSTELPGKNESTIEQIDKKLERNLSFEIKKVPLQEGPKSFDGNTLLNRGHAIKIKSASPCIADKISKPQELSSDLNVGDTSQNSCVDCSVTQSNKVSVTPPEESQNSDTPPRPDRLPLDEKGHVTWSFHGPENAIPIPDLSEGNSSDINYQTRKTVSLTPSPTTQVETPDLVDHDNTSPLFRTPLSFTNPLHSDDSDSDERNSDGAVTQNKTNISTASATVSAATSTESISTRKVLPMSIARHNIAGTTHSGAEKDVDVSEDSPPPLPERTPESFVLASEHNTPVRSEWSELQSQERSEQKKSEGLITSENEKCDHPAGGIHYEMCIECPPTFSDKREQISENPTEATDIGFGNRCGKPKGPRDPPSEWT
# Chain of human Sirtuin 3 (SIRT3), SIRT3 (gene 23410) (Q9NTG7 whole entry, looked up): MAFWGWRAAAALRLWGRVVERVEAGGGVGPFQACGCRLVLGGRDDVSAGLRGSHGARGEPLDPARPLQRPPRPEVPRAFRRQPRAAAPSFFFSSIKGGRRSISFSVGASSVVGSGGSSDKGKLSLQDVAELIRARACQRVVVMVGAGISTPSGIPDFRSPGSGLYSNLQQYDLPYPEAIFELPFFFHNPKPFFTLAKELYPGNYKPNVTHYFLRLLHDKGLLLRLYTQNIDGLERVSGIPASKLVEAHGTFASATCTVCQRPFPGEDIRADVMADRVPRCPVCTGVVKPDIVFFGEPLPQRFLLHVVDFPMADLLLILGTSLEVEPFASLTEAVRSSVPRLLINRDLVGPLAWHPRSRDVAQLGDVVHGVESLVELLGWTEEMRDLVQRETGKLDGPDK
# Chain of Serine/threonine-protein phosphatase PP1-alpha catalytic subunit (Homo sapiens) (P62136 whole entry, looked up): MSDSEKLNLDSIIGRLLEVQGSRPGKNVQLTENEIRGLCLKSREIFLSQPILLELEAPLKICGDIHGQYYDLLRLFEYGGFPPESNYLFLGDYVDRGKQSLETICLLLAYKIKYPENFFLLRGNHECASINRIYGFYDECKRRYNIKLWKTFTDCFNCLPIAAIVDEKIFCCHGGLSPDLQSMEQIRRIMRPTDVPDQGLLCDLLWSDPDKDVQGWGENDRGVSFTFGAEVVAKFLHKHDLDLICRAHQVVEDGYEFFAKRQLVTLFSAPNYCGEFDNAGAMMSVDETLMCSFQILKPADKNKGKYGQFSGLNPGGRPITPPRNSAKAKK
# Chain of Tyrosine-protein phosphatase non-receptor type 11 (Homo sapiens) (Q06124 whole entry, looked up): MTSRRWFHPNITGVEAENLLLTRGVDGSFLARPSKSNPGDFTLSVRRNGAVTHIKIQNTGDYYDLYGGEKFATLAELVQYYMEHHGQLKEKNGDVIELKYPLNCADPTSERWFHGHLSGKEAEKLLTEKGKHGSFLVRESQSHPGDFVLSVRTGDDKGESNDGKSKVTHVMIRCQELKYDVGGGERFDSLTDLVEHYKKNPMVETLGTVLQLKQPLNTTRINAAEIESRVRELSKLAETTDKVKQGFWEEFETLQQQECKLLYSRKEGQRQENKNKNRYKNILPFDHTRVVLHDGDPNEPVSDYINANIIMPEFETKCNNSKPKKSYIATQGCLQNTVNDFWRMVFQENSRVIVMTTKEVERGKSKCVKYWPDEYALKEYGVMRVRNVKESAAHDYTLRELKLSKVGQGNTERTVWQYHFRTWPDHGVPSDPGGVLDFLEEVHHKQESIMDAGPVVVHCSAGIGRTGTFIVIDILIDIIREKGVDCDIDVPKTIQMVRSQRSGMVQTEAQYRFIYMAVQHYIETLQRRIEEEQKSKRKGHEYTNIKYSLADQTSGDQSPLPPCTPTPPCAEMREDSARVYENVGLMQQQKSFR
# Chain of human Protein Tyrosine Phosphatase Non-receptor Type 4 (PTPN4), PTPN4 (gene 5775) (P29074 whole entry, looked up): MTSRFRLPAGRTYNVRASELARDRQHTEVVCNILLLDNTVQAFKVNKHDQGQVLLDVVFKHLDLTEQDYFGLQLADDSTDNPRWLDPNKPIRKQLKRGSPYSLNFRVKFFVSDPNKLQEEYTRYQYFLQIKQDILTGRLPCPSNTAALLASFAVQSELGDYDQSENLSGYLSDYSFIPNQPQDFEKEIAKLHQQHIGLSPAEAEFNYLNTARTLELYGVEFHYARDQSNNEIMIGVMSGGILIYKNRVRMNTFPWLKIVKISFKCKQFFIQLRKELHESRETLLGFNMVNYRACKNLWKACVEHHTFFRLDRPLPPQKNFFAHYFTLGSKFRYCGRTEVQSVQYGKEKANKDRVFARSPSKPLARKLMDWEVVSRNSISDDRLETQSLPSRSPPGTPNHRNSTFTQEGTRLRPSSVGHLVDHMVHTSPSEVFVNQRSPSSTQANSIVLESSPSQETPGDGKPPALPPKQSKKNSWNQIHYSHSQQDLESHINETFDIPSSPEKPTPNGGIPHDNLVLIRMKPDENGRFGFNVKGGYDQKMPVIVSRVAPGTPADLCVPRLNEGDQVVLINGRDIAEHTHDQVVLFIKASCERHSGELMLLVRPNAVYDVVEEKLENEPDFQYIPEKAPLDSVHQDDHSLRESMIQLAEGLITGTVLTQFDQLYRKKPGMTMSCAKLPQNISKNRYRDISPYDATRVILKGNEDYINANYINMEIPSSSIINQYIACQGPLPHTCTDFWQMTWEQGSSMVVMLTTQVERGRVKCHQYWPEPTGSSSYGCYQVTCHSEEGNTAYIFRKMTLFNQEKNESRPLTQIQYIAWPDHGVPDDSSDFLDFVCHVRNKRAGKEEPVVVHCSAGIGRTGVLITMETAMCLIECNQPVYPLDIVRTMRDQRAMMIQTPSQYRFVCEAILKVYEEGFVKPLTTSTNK
# Chain of human SRC Proto-Oncogene, Non-receptor Tyrosine Kinase (SRC), SRC (gene 6714) (P12931 whole entry, looked up): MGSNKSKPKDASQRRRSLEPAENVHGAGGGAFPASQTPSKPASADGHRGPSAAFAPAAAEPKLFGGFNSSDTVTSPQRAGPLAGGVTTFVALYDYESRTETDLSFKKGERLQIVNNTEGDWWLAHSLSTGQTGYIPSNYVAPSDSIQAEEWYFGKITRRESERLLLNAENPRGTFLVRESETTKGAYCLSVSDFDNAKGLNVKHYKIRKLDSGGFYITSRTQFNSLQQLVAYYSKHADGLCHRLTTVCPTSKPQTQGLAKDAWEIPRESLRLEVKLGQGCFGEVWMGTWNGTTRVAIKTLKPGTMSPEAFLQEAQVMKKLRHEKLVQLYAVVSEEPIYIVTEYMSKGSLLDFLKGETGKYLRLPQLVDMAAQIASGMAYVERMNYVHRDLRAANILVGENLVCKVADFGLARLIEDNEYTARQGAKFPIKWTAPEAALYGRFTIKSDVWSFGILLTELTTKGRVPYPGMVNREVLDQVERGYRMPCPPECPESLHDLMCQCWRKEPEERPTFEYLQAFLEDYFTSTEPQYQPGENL
smiles,measurement,setting,value
Nc1nc2ncc(CNc3ccc(C(=O)N[C@@H](CCC(=O)O)C(=O)O)cc3)nc2c(=O)[nH]1,AC50,[1],8.97 µM (active)
same,AC50,[2],30.2 µM (active)
same,AC50,[3],14.9 µM (active)
same,AC50,[4],41.9 µM (active)
O=c1n(CC2CO2)c(=O)n(CC2CO2)c(=O)n1CC1CO1 (stereo not given),outcome,[1],inactive
same,outcome,[5],inactive
O=C(CCCCCCCCc1cccnc1)N1CCC(C=C(c2ccccc2)c2ccccc2)CC1,outcome,[2],inactive
CC(C)c1cccc(C(C)C)c1N1C(=O)c2ccc(O)cc2C1=O,outcome,[6],inactive
same,outcome,[7],inactive
same,outcome,[3],inactive
same,outcome,[8],inactive
same,outcome,[9],inactive
Cc1ccc(C)c(O)c1,outcome,[10],inactive
CCN(C(=O)c1cc(C)cc(OC[C@H](C)Nc2ccncc2)c1)C(C)C,outcome,[10],inactive
same,outcome,[11],inactive
O=C(O)CC(O)C(=O)O (stereo not given),AC50,[4],39.2 µM (active)
Cc1[nH]cnc1C[C@H]1CCc2c(C)c3ccccc3n2C1=O,outcome,[7],inactive
same,outcome,[12],inactive
same,outcome,[11],inactive
CCC(C)(C)C(=O)O[C@H]1C[C@@H](C)C=C2C=C[C@H](C)[C@H](CC[C@@H]3C[C@@H](O)CC(=O)O3)[C@H]21,AC50,[7],33.5 µM (active)
O=C(O)c1cccc(Oc2ccccc2)c1,outcome,[1],inactive
same,outcome,[2],inactive
same,outcome,[7],inactive
same,AC50,[13],0.119 µM (active)
same,outcome,[4],inactive
same,outcome,[8],inactive
same,outcome,[14],inactive
same,outcome,[15],inactive
same,outcome,[16],inactive
same,outcome,[17],inactive
COc1ccc2sc(C(=O)Nc3nnn[nH]3)c(OC(C)C)c2c1,AC50,[18],7.67 µM (active)
COC(=O)c1c(Cl)c(Cl)c(C(=O)OC)c(Cl)c1Cl,outcome,[18],inactive
O=P(OC(CCl)CCl)(OC(CCl)CCl)OC(CCl)CCl,outcome,[15],inactive
Nc1ccc(Nc2ccccc2)cc1,AC50,[15],15.8 µM (active)
COc1cccc(-c2ccc(/C=C\CN3CCCCCC3)cc2Cl)c1,AC50,[12],3.06 µM (active)
CC1(C)C(=O)N(Br)C(=O)N1Br,outcome,[12],inactive
COCCOc1cc2cc(C(=O)NC3CCN(C(C)C)CC3)n(CC(=O)Nc3ccc(Cl)cn3)c2cn1,outcome,[19],inactive
Clc1nc(Cl)c(Cl)c(Cl)c1Cl,outcome,[19],inactive
CC(=O)OCCC(C)C,outcome,[17],inactive
Cn1c(=O)cc(Oc2ccc(F)cc2F)c2cnc(NCC(C)(C)O)nc21,AC50,[9],29.9 µM (active)
